In one assay the test system is CRL-7250. The assay can be described thus: Cytotoxic Profiling of Annotated Libraries Using Quantitative High-Throughput Screening (AID 1296008). On max response: on the % scale 0 is the no-effect control and ±100 the full control effect. The note with it: Five cell lines viability, CellTiter-Glo ATP luminescence, 48-72 h; max response: hits give low values. Summed up: (§1)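 Compounds were pin-transferred onto cells and incubated 48 or 72 hr at 37 degree Celsius, 95% humidity. CellTiter-Glo was added, plates sat 10 min at room temperature, then ATP-coupled luminescence was imaged as the viability read-out.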
A general note: In ATP-based viability assays light output follows the ATP content of the culture.

A further assay concerns HEK293. Described as above. The note with it: Five cell lines viability, CellTiter-Glo ATP luminescence, 48-72 h; max response: hits give low values. In outline: as §1
The subject of assay [1] is HaCat. The assay is described as above. The note with it: Five cell lines viability, CellTiter-Glo ATP luminescence, 48-72 h; max response: hits give low values. Summed up: as §1
Assay [2] has as its system NIH3T3. The description is as above. The note with it: Five cell lines viability, CellTiter-Glo ATP luminescence, 48-72 h; max response: hits give low values. Summed up:
as §1

In assay [3] the test system is HACAT. The assay can be described thus: qHTS assay to identify novel small-molecules to repurpose for Merkel cell carcinoma treatment (AID 1296009). The note with it: MCC and control cell lines, CellTiter-Glo viability, 72 h; at 44.8 µM (top of the series) unless noted. Summed up: (§2)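 Cells exposed to NPC (8-point) and MIPE (11-point) compound dilutions for 72 hr at 37 degree celsius; viability read by CellTiter-Glo luminescence, normalized to no-cell and DMSO in-plate controls.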
(qHTS replaces the single test concentration by a dilution series.)

The next assay concerns MCC-13. The assay is described as above. The note with it: MCC and control cell lines, CellTiter-Glo viability, 72 h; series mostly up to 46 µM. In outline:
as §2

A further assay concerns MCC-26. The description is as above. The note with it: MCC and control cell lines, CellTiter-Glo viability, 72 h; series mostly up to 46 µM. In outline: as §2
The subject of the next assay is MKL-1. Described as above. The note with it: MCC and control cell lines, CellTiter-Glo viability, 72 h; series mostly up to 46 µM. In outline: as §2
The next assay deals with MKL-2. Described as above. The note with it: MCC and control cell lines, CellTiter-Glo viability, 72 h; series mostly up to 46 µM. Summed up: as §2
In another assay the test system is UISO. The assay is described as above. The note with it: MCC and control cell lines, CellTiter-Glo viability, 72 h; series mostly up to 46 µM. Summed up:
as §2

For a further assay, the system named is WaGa. Described as above. The note with it: MCC and control cell lines, CellTiter-Glo viability, 72 h; series mostly up to 46 µM. Summed up: as §2
The next assay relates to KB-3-1. The assay can be described thus: Cytotoxic Profiling of Annotated Libraries Using Quantitative High-Throughput Screening (AID 1296008). On max response: on the % scale 0 is the no-effect control and ±100 the full control effect. The note with it: Five cell lines viability, CellTiter-Glo ATP luminescence, 48-72 h; max response: hits give low values. Summed up: as §1
The test system of assay [4] is NIH3T3. The assay can be described thus: qHTS assay to identify novel small-molecules to repurpose for Merkel cell carcinoma treatment (AID 1296009). The note with it: MCC and control cell lines, CellTiter-Glo viability, 72 h; at 44.8 µM (top of the series) unless noted. Summed up:
as §2

A further assay concerns HEK293T. The assay is described as above. The note with it: MCC and control cell lines, CellTiter-Glo viability, 72 h; at 44.8 µM (top of the series). Summed up: as §2
Another assay has as its system SC27B. The assay can be described thus: qHTS profiling for inhibitors of Plasmodium falciparum proliferation (AID 504749). The note with it: P. falciparum in erythrocytes, SYBR Green DNA, 72 h; series mostly up to 28.7 µM. In outline:
(§3)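 P. falciparum-infected erythrocytes (0.3% parasitemia, 2.5% hematocrit final) were exposed to compounds for 72 h at 37 C in 5% CO2, then lysed with SYBR Green buffer overnight at room temperature; parasite DNA fluorescence was normalized to artemisinin and DMSO controls.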

The next assay relates to W2. The description is as above. The note with it: P. falciparum in erythrocytes, SYBR Green DNA, 72 h; series mostly up to 28.7 µM. In outline:
as §3

The structures appear in SMILES notation. Inconclusive results are not listed. Values without a mark were called inactive. The source made the active and inactive calls. The call rests on the fitted dose curve; in most records, active means well fitted inhibition curve with a large enough effect; inconclusive means small, poorly fitted or top-dose-only effect; inactive means flat fitted curve, though single readings scatter.
Further: nearly all actives have a fitted effect of over 60% in size.
Potency means the concentration at half of the fitted maximal effect.

Consider `CC(C(O)c1ccccc1)N(C)C/C=C/c1ccccc1` (centres undefined), for which the max response with CRL-7250 was -8.13%; in the assay on HEK293 it was -9.94%; in the assay with NIH3T3 [2], 2.21%. The molecule was classed as inactive with HaCat [1] and in the assay with HACAT [3]. The Potency entry with MCC-13, in the assay with MCC-26, with MKL-1, in the assay with MKL-2, in the assay with UISO and with WaGa was “inactive” in each case.

For the molecule `CN(C)CCc1c[nH]c2ccc(O)cc12`, the values for the max response in the assay on CRL-7250 and in the assay with KB-3-1 were 4.21% and 2.29%, respectively. Also, the outcome with HaCat [1] and with NIH3T3 [2] was inactive. The outcome in the assay on HACAT [3] and in the assay with NIH3T3 [4] was “inactive [at 92 µM]” each time. Moreover, the Potency entry in the assay on MCC-13 and in the assay on MKL-1 was “inactive” each time. In addition, the Potency in the assay on UISO was 53.4 µM (active).

Consider `CCOC(=O)NC(C)(C)Cc1ccc(Cl)cc1`, for which the max response was -4.28% with CRL-7250, 1.84% with HaCat [1], 2.37% in the assay on KB-3-1 and -3.93% in the assay with NIH3T3 [2]. Besides, in the assay with HEK293T, the molecule was called inactive. Besides, the Potency entry in the assay with MCC-13, with MCC-26, with MKL-1, in the assay on MKL-2, in the assay with UISO and in the assay on WaGa was “inactive” throughout.

For `CCc1cc(OC)c(C[C@H](C)N)cc1OC`, the max response is -4.69% in the assay with CRL-7250, 0.504% in the assay with HaCat [1], -8.43% with KB-3-1 and -16.2% with NIH3T3 [2]. In addition, the Potency result in the assay on MCC-13, in the assay with MCC-26, in the assay on MKL-1, with MKL-2 and in the assay with WaGa was “inactive” in each case.

For the molecule `COc1cc(C[C@@H](C)N)c(OC)cc1Br`, the max response with CRL-7250 is 2.12%; with HaCat [1] it was -1.26%; in the assay with KB-3-1 it was -0.0524%; in the assay on NIH3T3 [2] it was -1.11%. Moreover, the Potency result with MCC-13, in the assay with MCC-26, in the assay on MKL-1, in the assay with MKL-2, with UISO and in the assay on WaGa was “inactive” in each case.

Consider `CN(C)CCc1c[nH]c2ccccc12`, for which the max response was 2.04% with CRL-7250, 4.72% in the assay on HaCat [1], -5.51% in the assay on KB-3-1 and 2.6% with NIH3T3 [2]. For the same molecule, the Potency entry with MCC-13, in the assay with MCC-26, in the assay on MKL-1, with MKL-2, in the assay with UISO and in the assay on WaGa was “inactive” each time.

For `CC(Cc1ccccc1)NCc1ccccc1Cl` (centres undefined), the Potency result in the assay on SC27B, with MCC-13, with MCC-26, in the assay with MKL-1, in the assay on MKL-2 and in the assay with UISO was “inactive” in each case. The Potency result in the assay with WaGa is “inactive”. Moreover, in the assay on W2, the Potency is 5.36 µM (active). In addition, the max response is -20.3% in the assay on CRL-7250, -41.8% in the assay with HaCat [1], -8.17% in the assay on KB-3-1 and -14.1% in the assay with NIH3T3 [2].

For `O=C(N[C@@H]1N=C(c2ccccc2F)c2cccc3c2N(CC3)C1=O)c1cc2ccccc2[nH]1`, the max response is -34.1% in the assay with CRL-7250, -2.29% with HaCat [1] and -13.9% with KB-3-1. The figures for the Potency in the assay with NIH3T3 [2] and in the assay with UISO were 4.32 µM (active) and 2.99 µM (active), respectively. For the same molecule, the Potency result in the assay with MCC-13, in the assay on MCC-26, in the assay with MKL-1, in the assay on MKL-2 and in the assay with WaGa was “inactive” in each case.

On to `O=C(O)Cc1ccccc1`, for which the max response in the assay with CRL-7250 was -22.4%; in the assay on KB-3-1, -2.72%. The molecule was classed as inactive in the assay with HaCat [1], in the assay with NIH3T3 [2], in the assay on HACAT [3] and with NIH3T3 [4]. The Potency entry in the assay on MCC-13, in the assay on MCC-26, in the assay on MKL-1, with MKL-2, in the assay on UISO and in the assay on WaGa was “inactive” throughout.

The record behind these values is PubChem BioAssay (NCATS).
